# Most compounds without a hit are left out; they make up all but 9.4% or so of the library.
# HPGD inh: blocks human HPGD enzyme activity; Potency, µM, actives largely listed as inhibitors; purified HPGD, NADH fluorescence kinetic, PGE2 substrate; 150,000 tested, 4.3% active; P15428; active = well fitted inhibition curve with a large enough effect, not every such curve was filed as active; inconclusive = small, poorly fitted or top-dose-only effect, or another doubt; inactive = no such curve, though single readings can be large or run the other way
#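 20 nM HPGD preincubated 15 min at room temperature with compound in 50 mM Tris-HCl pH 8, 0.01% Tween 20. Started with 1 mM NAD+ and 30 uM prostaglandin E2; NADH fluorescence (360/450 nm) read 5 times over 30-s intervals, last minus first.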
# HTT aggregate: mutant huntingtin aggregation inhibition. 220,000 tested, 1.1% active. PC12 HttQ103-GFP aggregates, Acumen cytometry, 40 h. Potency, µM (top dose mostly 46.1 µM), actives largely listed as inhibitors; note: nearly all actives have a fitted effect of over 60% in size
#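 Compounds (qHTS titration) were added to PC12 cells expressing an ecdysone-driven HTT exon 1 Q103–GFP fusion after induction with 100 nM tebufenozide. Aggregate formation was measured as GFP objects in cell lysates.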
# HTT ATP protect: protects HTT-Q103 PC12 cells, measured by ATP; PC12 HTT-Q103 induced, cytoprotection, ATP luminescence, 40 h; Potency, µM (top dose mostly 56.4 µM), actives largely listed as activators; 230,000 tested, 0.14% active; AID 1471; note: nearly all actives have a fitted effect of over 45% in size
#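 Huntington model: PC12 line, ecdysone-inducible HTTQ103 exon1–GFP, tebufenozide 100 nM. Test articles in a dose series. Endpoint luminescence from cellular ATP.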
# IMPase inh: cell-permeable inhibitors of inositol monophosphatase (IMPase). CHO-M1 cells, IP1 accumulation, HTRF TR-FRET ratio. inhibition (IP1 accumulation), % at 46.1 µM. AID 901. 120,000 tested, under 10 active. P97697; active = well fitted curve in the direction sought with a large enough effect in the signal ratio, not every such curve was filed as active; inconclusive = small, poorly fitted or top-dose-only effect, or a change in a side signal; inactive = no such curve, though single readings can be large or run the other way; the % refers to the signal ratio;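 note: cells stimulated with carbachol in lithium chloride buffer; higher means more IMPase inhibition seen as more IP1 and lower FRET ratio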
#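 CHO-M1 cells (CHO stably expressing M1 receptor), compound up to 46 uM final, stimulated with carbachol (50 uM as added) in buffer with 50mM LiCl, pH 7.4, 30 min at 37C. Cytosolic IP1 read by TR-FRET; AC50 from Hill fits.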
# IMPase Li inh: cell-permeable IMPase inhibitors with lithium potentiation; Potency, µM (titrated, usually from 59.4 µM), hits mostly inhibitors; AID 1457; CHO-M1 cells, IP1 TR-FRET (IP-One), carbachol + lithium; 210,000 tested, 0.35% active;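 note: IP1 builds up when IMPase is blocked and the TR-FRET signal falls; nearly all actives have a fitted effect of over 50% in size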
#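 Test compounds were applied to CHO-M1 cells previously cultured for 16–30 h at 2000 per well. A small lithium amount accompanied them; after 30 min at 37C, IP1 was quantified by TR-FRET.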
# ALDH1A1 block: blocks purified human ALDH1A1 activity; P00352; Purified ALDH1A1, NADH fluorescence, propionaldehyde substrate; Potency, µM (titrated, usually from 75.3 µM), usual class: inhibitors; 220,000 tested, 7.3% active; AID 1030; active = well fitted inhibition curve with a large enough effect, not every such curve was filed as active; inconclusive = small, poorly fitted or top-dose-only effect, or another doubt; inactive = no such curve, though single readings can be large or run the other way
# Target sequence (P00352 whole entry, looked up): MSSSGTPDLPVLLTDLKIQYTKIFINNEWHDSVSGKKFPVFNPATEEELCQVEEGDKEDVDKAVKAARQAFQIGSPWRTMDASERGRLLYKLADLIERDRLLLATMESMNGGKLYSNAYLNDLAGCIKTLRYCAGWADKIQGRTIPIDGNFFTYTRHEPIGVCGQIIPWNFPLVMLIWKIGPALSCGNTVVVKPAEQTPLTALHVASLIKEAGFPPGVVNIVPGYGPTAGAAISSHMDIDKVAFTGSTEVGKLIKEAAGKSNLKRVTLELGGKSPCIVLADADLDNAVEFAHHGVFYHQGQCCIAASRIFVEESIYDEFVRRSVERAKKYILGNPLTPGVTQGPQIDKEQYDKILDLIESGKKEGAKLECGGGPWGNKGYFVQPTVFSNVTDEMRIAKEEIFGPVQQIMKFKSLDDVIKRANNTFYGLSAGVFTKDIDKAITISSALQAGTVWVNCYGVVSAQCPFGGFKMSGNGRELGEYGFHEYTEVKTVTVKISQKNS
# A number is an active result; . = inactive; ? = inconclusive; / = no result given; [ ] = dose if it differs, or a comment. Unless noted, calls come from the whole dose curve; as a rule, active = well fitted curve in the direction sought with a large enough effect; inconclusive = small, poorly fitted or top-dose-only effect, or another doubt; inactive = no such curve, though single readings can be large; an effect the other way counts as inactive or inconclusive.
SMILES,HPGD inh,HTT aggregate,HTT ATP protect,IMPase inh,IMPase Li inh,ALDH1A1 block
COc1ccc(CN2CCNC(=O)C2CC(=O)NC2Cc3ccccc3C2)c(OC)c1 (stereo not drawn),/,.[9.22 µM],.[10 µM],/,.,?
COc1ccc(C=O)cc1Cn1c(C)cc(C)c(C#N)c1=O,/,.,.,/,.,?
O=C(c1ccco1)N1CCC2(CCCN(c3ccccc3)C2)CC1,.,/,.,/,.,?
O=C(c1cccc(-c2nnc(-c3ccccc3)o2)c1)N1CCCCC1,7.9µM,.,.,.,.,?
CCOc1ccccc1NC(=O)C1CCN(S(=O)(=O)c2ccccc2)CC1,/,/,/,.,/,/
CC(C)c1ccc(S(=O)(=O)N2CCN(C(=S)NCc3ccco3)CC2)cc1,28µM,.,.[10 µM],/,.,.
CCS(=O)(=O)N1Cc2ccccc2CC1C(=O)Nc1ncc(C)s1 (stereo not drawn),/,.,.,/,.,.
COc1cc(C(=O)O/N=C2\C=CC(=O)C(C)=C2)cc(OC)c1OC,.,11.2µM,.,.,.,14.1µM
O=c1c(=Nc2ccccc2O)c(=O)c2ccccc12,/,.[9.22 µM],.,/,.,22.4µM
CC1=C(C(=O)OCc2ccccc2)C(c2ccc(C3CCCCC3)cc2)NC(=O)N1CCCCCC(=O)O (stereo not drawn),.,/,.,/,.,.
CC(=O)c1sc(NC(=O)COc2ccc(C(C)C)c(C)c2)nc1C,/,.,.,/,11.2µM,.
Cc1ccc(Sc2ccc(NC(=O)c3ccc(S(C)(=O)=O)cc3Cl)cc2)cc1,.,.,.,?,14.1µM,?
CC(=O)OCC1OC(C#Cc2ccc(Br)cc2)C=CC1OC(C)=O (stereo not drawn),/,/,.[10 µM],/,/,.[13.5 µM]
COc1ccc(CNC(=O)CN2C(=O)NC3(CCCCCC3)C2=O)cc1OC,/,.,.,/,.,.
Clc1ccc(-c2n[nH]c3c2CCC3)c(Cl)c1,7.08µM,.,.,?,.,.
Cc1cccc(OCCn2c(-c3ccc(Cl)cc3)nc3ccccc3c2=O)c1,/,/,/,.,/,/
Cc1cccc(NC(=O)CSC2=Nc3ccccc3C3=NC(CC(=O)NCc4cccs4)C(=O)N23)c1 (stereo not drawn),/,/,/,.,/,/
Oc1c(C(c2ccccn2)N2CCCCC2)cc(Cl)c2cccnc12 (stereo not drawn),/,25µM,.,/,.,?
C/C(=N\Nc1ccc(C(=O)O)cc1)c1nc2ccccc2n1C,15.8µM,.,.[10 µM],.,.,.
Cc1ccc(S(=O)(=O)CCC(=O)OCc2ccc(S(=O)(=O)C(C)C)cc2)cc1,/,.[9.22 µM],.,/,.,2.51µM
COc1ccc(Cc2nnc(NC(=O)Cn3cnc4c3c(=O)n(C)c(=O)n4C)s2)cc1OC,14µM,?,.,.,.,?
Cc1ccccc1C(=O)c1cccn1CC(=O)N1CCCCCC1,/,.,.,?,/,3.98µM
CCn1c(=O)c2cc(C(=O)N(C)c3ccccc3F)sc2c2ccccc21,/,.[9.22 µM],.[10 µM],/,/,25µM
O=S(=O)(c1ccccc1)N1CCC[C@@]2(CCN(Cc3cc(C(F)(F)F)cc(C(F)(F)F)c3)C2)C1,.,/,.,/,.,.
C=CCN1C(=O)C(Cc2ccc(SC(F)F)cc2)SC1=Nc1ccc(C(=O)O)cc1 (stereo not drawn),/,.,.,/,.,10µM
SMILES,HPGD inh,HTT aggregate,HTT ATP protect,IMPase inh,IMPase Li inh,ALDH1A1 block
Cc1ccc(C)c(N2CCN(C(c3ccccc3)c3nnc(-c4ccccc4F)o3)CC2)c1 (stereo not drawn),/,/,/,.,/,/
O=C(Nc1ccc(F)cc1)Nc1nnc(-c2ccncc2)s1,.,11.2µM,.,.,.,.
CN(C)c1ccc(NC(=O)c2cccc(C(=O)Nc3ccc(N(C)C)cc3)n2)cc1,.,.,.[10 µM],/,.,8.9µM
COc1ccc(Cl)cc1-n1c(C)cc(C=O)c1C,14.1µM,.,.,.,.,12.6µM
O=C(Nc1ccc(Cl)cc1)N1CCCN(Cc2ccc(F)cc2)C1,25.1µM,.,.,.,.,.
CCOC(=O)CNc1c(-c2ccccc2)nc2ccc(Cl)cn12,?,.,.,.,.,?
Cn1c(=O)[nH]c(=O)c2c1nc(N1CCCCCC1)n2CC(N)=O,.,.,.[1.9 µM],.,.,14µM
CCOc1cc(/C=N/n2cnnc2)ccc1OS(=O)(=O)c1ccccc1,/,.[9.22 µM],.[1.9 µM],/,.,12.6µM
O=C(COC(=O)C1CC2C=CC1C2)Nc1ccccc1F (stereo not drawn),/,.,.[10 µM],/,.,13µM

# Screening data as filed in PubChem BioAssay.
